We go through 40 sequences from the OligoGym collection.
Further: reference of the scale not given here.

The first assay concerns the target MED31. The experiment in a line: pooled miR-30 sensor sort-seq; sequence = guide strand. The settings on record: shRNA.
TTGTCTTTGAAGTAACCTCTTT yielded a sensor-assay potency score (higher = more potent) of -0.371.
Consider TCTAACATGTGTAAACACTGAG, for which the sensor-assay potency score (higher = more potent) was 0.543.
Still for that read-out and setting: for TATTGGAGCAGCTCTAACATGT the value was -0.528; for TTGGAGCAGCTCTAACATGTGT, -0.598.
Consider AACATGTGTAAACACTGAGGGT, for which the sensor-assay potency score (higher = more potent) was -0.84.
Same read-out and setting: the figure for TCCAACTCCAACTGAAACCGAA is -1.04.

The target of the next assay is MEI1. The assay is described as above. The settings on record: shRNA.
As for TGGAACAGGACTACTAAGCTGG, the sensor-assay potency score (higher = more potent) stood at 0.124.
On the same count and under the same terms, the figure for TTGTGAGCTGTGTCCACTGGGC is -0.159.
As for TAGACTAGCTGCAGGTCTGGGA, the sensor-assay potency score (higher = more potent) is -0.257.
The sequence TAGCACTTTCTCCCAGTCCATC returned a sensor-assay potency score (higher = more potent) of -1.62.
With TCTTGCTCTGACACATTCCTGA, the sensor-assay potency score (higher = more potent) came to 0.143.
As to TTCTCTGAATCTCTACTGGAGG, the sensor-assay potency score (higher = more potent) is -0.666.
Take TTGCTCTGACACATTCCTGAGC: the sensor-assay potency score (higher = more potent) was -0.804.
As for TTGCGCACTAACGACACGCCGG, the sensor-assay potency score (higher = more potent) was -1.01.
For AAAGGTAACAGACAGAAGCTTG, the sensor-assay potency score (higher = more potent) was -0.962.
Still for that read-out and setting: for ATGGTGAGTATAGACTAGCTGC the value was -0.611.
As for TTTTCTGATTGCACTGACCATA, the sensor-assay potency score (higher = more potent) was -0.486.

The target in a further assay is MEN1. The description is as above. The conditions noted are these: shRNA.
For TTGTAGTCCTGGATGACAGTGG, the sensor-assay potency score (higher = more potent) turned out to be 0.138.
TAGAGGGACAGGTCGACGGCGC yielded a sensor-assay potency score (higher = more potent) of -0.785.
Still for that read-out and setting: for TATGACATCGGAGACCTTCTTC the value was 0.751; for TTCAGGTACAGCCAGCTCCGCT, -1.42.
Same read-out and setting: for TTGTGGTAGAGGGTGAGTGGGT the value was -0.985.
Sequence TTCATCTGCACTTGCGACTGTG gave a sensor-assay potency score (higher = more potent) of 0.123.
Same read-out and setting: the figure for TTCTTCATCTGCACTTGCGACT is -0.844.
Still for that read-out and setting: the figure for TCATCTGCACTTGCGACTGTGC is -1.27.
On the same count and under the same terms, for TAGTAGGTCTTGGCTGAGGCAA the value was -1.23; for TACTTCAAAGAACTCCTTGTAG, 0.208.
On to TTCTTCACCAGCTCACGGCTGG, for which the sensor-assay potency score (higher = more potent) was -0.0281.
Same read-out and setting: for TAGATCTCCTCGTCTTCCCGGC the value was -0.0589.

In another assay the target is MEPCE. The assay is described as above. The settings on record: shRNA.
TTTCGAACGGTGGTGGTCCCTT showed a sensor-assay potency score (higher = more potent) of -0.585.
The sequence TAGTAGTTCTTGTAGATCGTTT had a sensor-assay potency score (higher = more potent) of -0.407.
As to TTGGATTCGGTAGTAGTTCTTG, the sensor-assay potency score (higher = more potent) turned out to be 0.313.
TTGTTGGGGAAGACTGATGTGT came in with a sensor-assay potency score (higher = more potent) of -0.599.
On the same count and under the same terms, for TAGTGTCGGATGTTTTGGCGGG the value was -0.437; for TAGTATTTGCAATAATTCCCAT, -0.782.
Same read-out and setting: the figure for TTCAGATGCACCCACTTGGTGA is -1.03; for TTCTTGTAGATCGTTTCTGTAA it is -0.866; for TTGTGGAACAGGTACACAGGAC it is -0.946.
With TAAGAGTCTTTCTCTTGCCATA, the sensor-assay potency score (higher = more potent) was -1.25.
For TAACTGAGGCAGCTGGAGGGGC, the sensor-assay potency score (higher = more potent) was -0.431.
